Compound activity from PubChem.
KCNQ2 enhance = potentiators of rat KCNQ2 potassium channel; O88943; CHO-K1 KCNQ2, FluxOR thallium flux fluorescence; active compounds read high; B-score at 10 µM; hit rate 0.54% among 310,000; AID 2239;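 active means fluorescence ratio B-score at least 3 SD of library B-scores, with initial fluorescence B-score within 3 of them, cut at about 5.3 in these data; same plate scores as AID 2156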;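 further: B-score of peak minus minimum over baseline fluorescence ratio after K+ and Tl+ stimulus; positive B-score means potentiation of KCNQ2 with more thallium influx and brighter signal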
KCNQ2 inh = blocks the rat KCNQ2 potassium channel; B-score at 10 µM; CHO-K1 KCNQ2, FluxOR thallium flux, 20 min; active compounds read low; AID 2156; hit rate 1.1% among 310,000; O88943;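 active means fluorescence ratio B-score at most minus 3 library SDs, with starting brightness B-score within 2 library SDs, cut at about -5.5 in these data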
* = called active by the depositor. The list is not random: actives were taken first. Their share in the collection is about 1.6%.

Results for CCOC(=O)c1ccc(N2C(=O)CC(NC3CCN(C(=O)c4ccc(F)cc4)CC3)C2=O)cc1 (stereo not drawn) ?
KCNQ2 enhance: -9.5; KCNQ2 inh: -9.5*

How did O=S(=O)(NCCc1ccccn1)c1ccc(OC(F)(F)F)cc1 do in these assays?
KCNQ2 inh: inactive

Results for COc1ccccc1NC(=O)CN1CCN(c2ccccc2F)CC1 ?
KCNQ2 enhance: -5.81; KCNQ2 inh: -5.81*

What do the screens show for `CCCc1cc(C(=O)NC(C)C2CCCO2)cs1` (stereo not drawn)?
KCNQ2 inh: inactive

Results for CCC(C)[C@H]1CNCCN1CCc1cccc(F)c1 (stereo partly drawn) ?
KCNQ2 enhance: 0.97; KCNQ2 inh: inactive

How did Cn1c(=O)c2c(SCC(=O)Nc3nccs3)nc(C3CC3)nc2n(C)c1=O do in these assays?
KCNQ2 enhance: 0.34; KCNQ2 inh: inactive

What do the screens show for `O=C(O)CSc1nnc(CNc2ccc(F)cc2)n1-c1ccccc1`?
KCNQ2 enhance: 0.62; KCNQ2 inh: inactive

Results for Cc1ccccc1-c1nc2ccccc2c(=O)n1/N=C/c1ccc([N+](=O)[O-])cc1 ?
KCNQ2 inh: inactive

How did CCCCS(=O)(=O)Nc1ccc(N2CCOCC2)c(S(=O)(=O)N2CCOCC2)c1 do in these assays?
KCNQ2 inh: inactive

Results for COc1ccc(S(=O)(=O)NCCCn2ccnc2)cc1Cl ?
KCNQ2 inh: inactive

How did CCOC(=O)c1cccc2c(=O)c(C(=O)c3ccc(Cl)cc3)c(C(=O)OC)[nH]c12 do in these assays?
KCNQ2 enhance: 0.07; KCNQ2 inh: inactive

What do the screens show for `C=CCSC1=N/C(=C\c2cc(OCC)c(OC(C)=O)c([N+](=O)[O-])c2)C(=O)S1`?
KCNQ2 enhance: 7.11*; KCNQ2 inh: inactive

What do the screens show for `CS(=O)(=O)N1CCN(c2ccccc2NC(=O)c2cccc3ccccc23)CC1`?
KCNQ2 inh: inactive

Results for CCc1nnc(NC(=O)CSc2nc(-c3ccccc3)cc(-c3ccc(OC)cc3)c2C#N)s1 ?
KCNQ2 enhance: 0.63; KCNQ2 inh: inactive

Results for O=S(=O)(c1ccccc1)C(/C=N\O)/C=C/c1ccccc1 (stereo not drawn) ?
KCNQ2 enhance: -6.29; KCNQ2 inh: -6.29*

How did C/C(=N\NC(=O)C(O)c1ccccc1)c1ccc(Br)s1 (stereo not drawn) do in these assays?
KCNQ2 enhance: 1.04; KCNQ2 inh: inactive

What do the screens show for `Cc1cc(F)ccc1NC(=O)C1CSC2(C)CCC(=O)N12` (stereo not drawn)?
KCNQ2 inh: inactive

Results for O=C(COC(=O)c1c(Cl)cccc1Cl)Nc1cc(Cl)ccc1Oc1ccccc1 ?
KCNQ2 inh: inactive

Results for CCN(Cc1cc(=O)n2ccsc2n1)Cc1nc2cc(OC)c(OC)cc2c(=O)[nH]1 ?
KCNQ2 inh: inactive

How did COc1ccccc1CNS(=O)(=O)c1cccs1 do in these assays?
KCNQ2 enhance: 1.01; KCNQ2 inh: inactive

How did O=C(CN(c1ccc(F)cc1)S(=O)(=O)c1ccccc1)NC1CCCCCC1 do in these assays?
KCNQ2 enhance: 0.94; KCNQ2 inh: inactive

What do the screens show for `CCOc1ccc(N2C(=O)CC(NC3CCN(C(=O)c4ccc(F)cc4)CC3)C2=O)cc1` (stereo not drawn)?
KCNQ2 inh: inactive

How did Oc1ccc(Br)cc1-c1ccn[nH]1 do in these assays?
KCNQ2 enhance: 11.8*; KCNQ2 inh: inactive

Results for CCCCN(CCCC)CCNC(=O)CN1C(=O)COc2ccc(S(=O)(=O)N3CCC(C)CC3)cc21 ?
KCNQ2 inh: inactive

What do the screens show for `CCOC(Cn1cc(C)c(=O)[nH]c1=O)OCC`?
KCNQ2 enhance: 0.95; KCNQ2 inh: inactive

How did CC(NC(=O)C(=O)c1cn(CC(=O)N2CCOCC2)c2ccccc12)c1ccccc1 (stereo not drawn) do in these assays?
KCNQ2 enhance: 0.12; KCNQ2 inh: inactive

Results for CC12CCC(C(=Nc3ccc(N=C4C(=O)C5(C)CCC4C5(C)C)cc3)C1=O)C2(C)C ?
KCNQ2 inh: inactive

How did COc1ccc(Cl)cc1NC(=O)CN(C1CCCCC1)S(C)(=O)=O do in these assays?
KCNQ2 enhance: -5.86; KCNQ2 inh: -5.86*

How did Cc1cc(N/N=C(/CCC(=O)O)C(=O)O)nc2ccccc12 do in these assays?
KCNQ2 enhance: 0.71; KCNQ2 inh: inactive

Results for O=C(CCl)Nc1c2c(nn1-c1ccccc1)CSC2 ?
KCNQ2 inh: inactive

Results for COc1cc(C)c(S(=O)(=O)NOCc2ccc([N+](=O)[O-])cc2)c(C)c1C ?
KCNQ2 enhance: 0.57; KCNQ2 inh: inactive

How did CC(C)N(Cc1nc(-c2ccc(Cl)cc2)no1)C(=O)CCC1CCCC1 do in these assays?
KCNQ2 enhance: -6.15; KCNQ2 inh: -6.15*

Results for O=C(CNC(=O)c1ccco1)NCC(=O)OCc1ccc(Cl)cc1Cl ?
KCNQ2 inh: inactive

Results for CC(=O)c1ccc(S(=O)(=O)N(C)CCCC(=O)N(C)Cc2c(F)cccc2Cl)cc1 ?
KCNQ2 inh: inactive

What do the screens show for `OC(CCN1CCOCC1)(c1ccc(Cl)cc1)C1CCCCC1` (stereo not drawn)?
KCNQ2 enhance: -5.83; KCNQ2 inh: -5.83*

What do the screens show for `Cc1ccc(C(=O)Nc2ccc(N3CCN(C)CC3)cc2)c(Cl)c1`?
KCNQ2 inh: inactive

What do the screens show for `CCOC(=O)C1(CCOc2ccccc2)CCN(Cc2cccc3nonc23)CC1`?
KCNQ2 enhance: -6.16; KCNQ2 inh: -6.16*

Results for CCC1CN(C)C2Cc3c([nH]c4ccccc34)C(=O)CC1C2C(=O)OC (stereo not drawn) ?
KCNQ2 inh: inactive

How did CCOC(=O)/C(C(=O)Nc1ccccc1Cl)=C1/NC(C)(C)Cc2ccccc21 do in these assays?
KCNQ2 enhance: -8.13; KCNQ2 inh: -8.13*

How did COc1ccc2oc(C(=O)NC3(C)CCS(=O)(=O)C3)c(C)c2c1 (stereo not drawn) do in these assays?
KCNQ2 enhance: 0.58; KCNQ2 inh: inactive

How did O=C(Nc1ccncc1)c1cc(-c2cccc(Br)c2)nc2ccccc12 do in these assays?
KCNQ2 enhance: 0.09; KCNQ2 inh: inactive

Results for Cc1ccc(C2OC3=C(C(=O)CC(C)(C)C3)C(N)=C2C#N)o1 (stereo not drawn) ?
KCNQ2 enhance: 5.32*; KCNQ2 inh: inactive

What do the screens show for `COc1ccc(N2CCN(C(=O)CSc3ncnc4scc(-c5ccc(C)cc5)c34)CC2)cc1`?
KCNQ2 enhance: -5.6; KCNQ2 inh: -5.6*

What do the screens show for `CCOc1ccc(-c2nc(C#N)c(N3CCN(Cc4ccccc4)CC3)o2)cc1`?
KCNQ2 enhance: -6.16; KCNQ2 inh: -6.16*

Results for COCC(CN1CCN(C2=NS(=O)(=O)c3ccccc32)CC1)OC(=O)c1ccccc1 (stereo not drawn) ?
KCNQ2 inh: inactive

How did CCOc1ccc(CCn2c(-c3ccco3)nc3ccccc3c2=O)cc1OCC do in these assays?
KCNQ2 enhance: -6.88; KCNQ2 inh: -6.88*

What do the screens show for `CC1Cc2ccccc2N1C(=S)NC(=O)c1cccc(Br)c1` (stereo not drawn)?
KCNQ2 enhance: 27.8*; KCNQ2 inh: inactive

What do the screens show for `O=C(Nc1cccc(Cl)c1N1CCCC1)c1ccc(Br)o1`?
KCNQ2 enhance: -7.9; KCNQ2 inh: -7.9*

Results for C/C(=N\NC(=O)c1nc2ccccn2c1C)c1cc2ccccc2o1 ?
KCNQ2 enhance: 0.96; KCNQ2 inh: inactive

What do the screens show for `COc1ccc(OC)c(C(=O)NC(CC(N)=O)c2ccc(NCC3CC3)c([N+](=O)[O-])c2)c1` (stereo not drawn)?
KCNQ2 inh: inactive

What do the screens show for `COCCn1c(SCc2nnc(-c3ccccc3)o2)nc2sc3c(c2c1=O)CCC3`?
KCNQ2 enhance: -6.63; KCNQ2 inh: -6.63*

How did CCOC(=O)c1nn(C23CC4CC(CC(C4)C2)C3)c2c1C(=O)N(c1ccc(C)cc1)C2=O do in these assays?
KCNQ2 enhance: -6.85; KCNQ2 inh: -6.85*

Results for Cc1ccc(S(C)(=O)=N/C=C2\C(=O)c3sccc3N(C)S2(=O)=O)cc1 (stereo not drawn) ?
KCNQ2 enhance: 1.03; KCNQ2 inh: inactive
